Read-out in assay [1]: sulfotransferase 2A1 (SULT2A1), SULT2A1 (gene 6822)
In words: LTEA_HepaRG_SULT2A1: Life Technologies and Expression Analysis (LTEA) Assay for sulfotransferase 2A1 (SULT2A1) using HepaRG (AID 2283531; active means hit-call score of the fitted dose curve at least 0.9, where 1 is the maximum; inactive means score below 0.9). The conditions noted are these: mRNA level, 48 h; actives raise or lower the signal. A digest of the protocol: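 Cells were plated and cultured 48 h, switched to serum-free induction medium, then dosed in duplicate for 48 h (8 concentrations, max 100 uM). RNA was isolated and SULT2A1 expression measured by qRT-PCR; gain or loss of signal fitted relative to DMSO.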

Read-out in assay [2]: Transforming Growth Factor (TGFA), TGFA (gene 7039)
Briefly: LTEA_HepaRG_TGFA: Life Technologies and Expression Analysis (LTEA) Assay for Transforming Growth Factor (TGFA) using HepaRG (AID 2283532; active means hit-call score of the fitted dose curve at least 0.9, where 1 is the maximum; inactive means score below 0.9). The conditions noted are these: mRNA level, 48 h; actives raise or lower the signal. A digest of the protocol:
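TGFA transcript quantified by qRT-PCR (Fluidigm arrays) against three housekeeping genes, after 48 hours chemical treatment of HepaRG cells. Top concentration 100 uM with half-log dilutions, 8 points, duplicates, 0.5% DMSO.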

Read-out in assay [3]: Transforming Growth Factor (TGFB1), TGFB1 (gene 7040)
In words: LTEA_HepaRG_TGFB1: Life Technologies and Expression Analysis (LTEA) Assay for Transforming Growth Factor (TGFB1) Transporter using HepaRG (AID 2283533; active means hit-call score of the fitted dose curve at least 0.9, where 1 is the maximum; inactive means score below 0.9). The conditions noted are these: mRNA level, 48 h; actives raise or lower the signal. A digest of the protocol:
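Expression change of TGFB1 in human HepaRG cells is measured after a 48 h chemical exposure, up to 100 uM in 0.5% DMSO vehicle. Curves are fitted in both directions relative to the DMSO baseline.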

Read-out in the next assay: TIMP1, TIMP1 (gene 7076)
Briefly: LTEA_HepaRG_TIMP1: Life Technologies and Expression Analysis (LTEA) Assay for TIMP1 using HepaRG (AID 2283534; active means hit-call score of the fitted dose curve at least 0.9, where 1 is the maximum; inactive means score below 0.9;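 further: TaqMan qRT-PCR signal normalized to ACTB GAPDH and POLR2A housekeeping genes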). The conditions noted are these: mRNA level, 48 h; actives raise or lower the signal. A digest of the protocol: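 We dosed human liver HepaRG cultures for 48 hours with up to 100 uM test chemical and measured TIMP1 expression by qRT-PCR. Activity in either direction is fitted relative to the 0.5% DMSO vehicle.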

Read-out in assay [4]: Thyroid Hormone Responsive (THRSP), THRSP (gene 7069)
Briefly: LTEA_HepaRG_THRSP: Life Technologies and Expression Analysis (LTEA) Assay for Thyroid Hormone Responsive (THRSP) using HepaRG (AID 2283536; active means hit-call score of the fitted dose curve at least 0.9, where 1 is the maximum; inactive means score below 0.9). The conditions noted are these: mRNA level, 48 h; actives raise or lower the signal. A digest of the protocol: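 THRSP transcript quantified by Fluidigm qRT-PCR against three housekeeping genes after 48 h chemical exposure of HepaRG cells in serum-free induction medium; eight-point half-log series, top 100 uM, 0.5% DMSO vehicle, duplicate wells.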

Read-out in assay [5]: Cellular tumor antigen p53 (Homo sapiens) (UniProt P04637)
In words: LTEA_HepaRG_TP53: Life Technologies and Expression Analysis (LTEA) Assay for Tumor Protein P53 (TP53) using HepaRG (AID 2283537; active means hit-call score of the fitted dose curve at least 0.9, where 1 is the maximum; inactive means score below 0.9). The conditions noted are these: mRNA level, 48 h; actives raise or lower the signal. A digest of the protocol:
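Gain or loss of TP53 mRNA signal is scored relative to 0.5% DMSO after 48 h chemical treatment of HepaRG liver cells, tested in duplicate at eight half-log concentrations up to 100 uM.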

Read-out in assay [6]: UDP glucuronosyltransferase (UGT1A1), UGT1A1 (gene 54658)
In words: LTEA_HepaRG_UGT1A1: Life Technologies and Expression Analysis (LTEA) Assay for UDP glucuronosyltransferase (UGT1A1) using HepaRG (AID 2283538; active means hit-call score of the fitted dose curve at least 0.9, where 1 is the maximum; inactive means score below 0.9). The conditions noted are these: mRNA level, 48 h; actives raise or lower the signal. The method in brief: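 Cells are plated, cultured 48 h, switched to serum-free induction medium, then dosed 48 h at eight concentrations (max 100 uM, 0.5% DMSO). RNA is isolated and UGT1A1 expression measured by qRT-PCR; changes versus DMSO are fitted in both directions.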

Read-out in assay [7]: UDP glucuronosyltransferase (UGT1A6), UGT1A6 (gene 54578)
Briefly: LTEA_HepaRG_UGT1A6: Life Technologies and Expression Analysis (LTEA) Assay for UDP glucuronosyltransferase (UGT1A6) using HepaRG (AID 2283539; active means hit-call score of the fitted dose curve at least 0.9, where 1 is the maximum; inactive means score below 0.9). The conditions noted are these: mRNA level, 48 h; actives raise or lower the signal. The method in brief:
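Endpoint is UGT1A6 transcript induction or loss in a human liver cell line, quantified by TaqMan qRT-PCR 48 h after dosing. Concentrations ran from 100 uM downward in half-log steps in 0.5% DMSO; activity was fitted in both directions versus vehicle.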

Read-out in assay [8]: X-box binding protein 1 (XBP1), XBP1 (gene 7494)
In words: LTEA_HepaRG_XBP1: Life Technologies and Expression Analysis (LTEA) Assay for X-box binding protein 1 (XBP1) using HepaRG (AID 2283540; active means hit-call score of the fitted dose curve at least 0.9, where 1 is the maximum; inactive means score below 0.9). The conditions noted are these: mRNA level, 48 h; actives raise or lower the signal. The method in brief:
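Human HepaRG monolayers receive test chemical for 48 h across an eight-point half-log series starting at 100 uM. XBP1 mRNA gain or loss is scored against DMSO by qRT-PCR.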

The nature of assay [9]: LTEA_HepaRG_LDH_cytotoxicity: Cytotoxicity Assessment in the Life Technologies and Expression Analysis (LTEA) Assay (AID 2283563).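 On AC50: LDH activity released into spent culture medium as a marker of cell death.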 A digest of the protocol: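 Human HepaRG hepatic cells are treated with test chemicals for 48 h at up to 100 uM in 0.5% DMSO. Cytotoxicity is scored from medium LDH against the vehicle control.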
Assay [10] in a line: ATG_XTT_Cytotoxicity: Cytotoxicity Assessment in the Attagene TRANS-FACTORIAL HepG2 Assay (AID 2283584).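 On AC50: XTT signal for cell number as viability in transfected HepG2 cells; cells exposed to compound for 24 h before reading; active means loss of viability signal versus DMSO baseline.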 A digest of the protocol:
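Transfect HepG2 with GAL4-UAS reporter units, dose compound, incubate 24 h, then measure viable cell number by XTT. Fit concentration response against DMSO baseline.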

In assay [11] the target is Cellular tumor antigen p53 (Homo sapiens) (UniProt P04637). Briefly: TOX21_p53_BLA_p2_ratio: Tox21 HCT-116 p53 Agonism Beta-lactamase Assay, Ratio, Phase 2 (AID 2283592). The method in brief:
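Cleaved-to-uncleaved substrate ratio (460 vs 530 nm) measured in HCT116 cells with an inducible beta-lactamase reporter linked to p53 activity. Compounds incubated 16 h at 37C before 2 h room-temperature CCF4-AM loading.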

The nature of assay [12]: TOX21_p53_BLA_p3_viability: Viability Assessment in the Tox21 HCT-116 p53 Agonism Beta-lactamase Assay, Phase 3 (AID 2283593).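 Further: cells exposed to compound for 16 h before reading.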 The method in brief:
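Cellular ATP was quantified by CellTiter-Glo luminescence, read after 30 min at room temperature. Beforehand, HCT116 cells (4000/well) received compound 5 h post-seeding, 217-fold diluted from DMSO, then incubated 16 h at 37C.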

The target in assay [13] is Cellular tumor antigen p53 (Homo sapiens) (UniProt P04637). Briefly: TOX21_p53_BLA_p3_ratio: Tox21 HCT-116 p53 Agonism Beta-lactamase Assay, Ratio, Phase 3 (AID 2283596). A digest of the protocol:
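Cells were seeded at 4000/well, rested 5 h at 37C, then dosed with DMSO compound solutions (217-fold dilution) for 16 h. CCF4-AM substrate was loaded for 2 h at room temperature, and the 460/530 nm emission ratio was fitted for gain of signal versus DMSO.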

Assay [14] in a line: TOX21_p53_BLA_p4_viability: Viability Assessment in the Tox21 HCT-116 p53 Agonism Beta-lactamase Assay, Phase 4 (AID 2283597).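 Further: hits lower the luminescence signal meaning cytotoxicity.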 The method in brief:
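Viability is taken as cellular ATP: after 16 h compound exposure of HCT116 cells and a 2 h room-temperature CCF4-AM substrate step, CellTiter-Glo reagent is added and luminescence is measured 30 min later.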

For assay [15], the target named is Cellular tumor antigen p53 (Homo sapiens) (UniProt P04637). Briefly: TOX21_p53_BLA_p5_ratio: Tox21 HCT-116 p53 Agonism Beta-lactamase Assay, Ratio, Phase 5 (AID 2283599). A digest of the protocol:
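Beta-lactamase reporter ratio (blue 460 nm over green 530 nm, 405 nm excitation) after 2 h CCF4-AM loading, in HCT-116 cells exposed 16 h at 37 C to compounds pinned at 217-fold dilution. Increases relative to DMSO baseline scored.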

The target is the same in assay [16]. In words: TOX21_p53_BLA_p4_ratio: Tox21 HCT-116 p53 Agonism Beta-lactamase Assay, Ratio, Phase 4 (AID 2283601). A digest of the protocol:
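Signal is the blue/green (460nm/530nm) ratio of cleaved versus uncleaved CCF4-AM substrate, read after 2 h substrate loading. Cells were HCT116 carrying the p53-responsive beta-lactamase reporter, dosed 16 h at 37C, 5% CO2; CellTiter-Glo measured in parallel.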

A short description of assay [17]: Tanguay_ZF_120hpf_MORT_legacy: (Legacy) Oregon State University Tanguay Lab 120 Hour Post-fertilization zebrafish Assay for Mortality (AID 2283633). A digest of the protocol: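 Mortality endpoint from a multiplexed whole-embryo zebrafish screen. Dechorionated wild-type embryos received compound at 6 hpf and remained under static exposure at 28C until 120 hpf, with death noted as a present/absent call.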

Assay [18] in a line: TOX21_p53_BLA_p2_viability: Viability Assessment in the Tox21 HCT-116 p53 Agonism Beta-lactamase Assay, Phase 2 (AID 2283591).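 Further: compound exposure lasted 16 h at 37 °C; actives lower the ATP signal meaning cytotoxicity.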 The method in brief: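 Cytotoxicity readout: CellTiter-Glo ATP luminescence, 30 min at room temperature, after the beta-lactamase read. Cells were HCT116 exposed 16 h at 37C to compounds pin-transferred at 217-fold dilution from DMSO stocks.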
The nature of assay [19]: TOX21_p53_BLA_p5_viability: Viability Assessment in the Tox21 HCT-116 p53 Agonism Beta-lactamase Assay, Phase 5 (AID 2283600). A digest of the protocol: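 Viability is taken from cellular ATP content, measured by luciferase luminescence in the same wells after the beta-lactamase ratio read. Cells are seeded at 4000 per well and exposed to DMSO-dissolved compounds, diluted 217-fold, for 16 h.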

What is called AC50 is the concentration giving half of the maximal activity seen.

Values joined by “and” are separate entries in the source; they are usually repeats but may differ in a detail not shown here. Identical values can stand only once. Inconclusive results are not listed. Some compounds were tested as several samples or in several runs, with calls that do not always agree. Active and inactive are the calls of the source. How the source made its calls, unless noted: active means hit-call score of the fitted dose curve at least 0.9, where 1 is the maximum; inconclusive means response in the unintended direction; inactive means score below 0.9.

Cellular tumor antigen p53 (Homo sapiens), sequence (P04637 whole entry, looked up): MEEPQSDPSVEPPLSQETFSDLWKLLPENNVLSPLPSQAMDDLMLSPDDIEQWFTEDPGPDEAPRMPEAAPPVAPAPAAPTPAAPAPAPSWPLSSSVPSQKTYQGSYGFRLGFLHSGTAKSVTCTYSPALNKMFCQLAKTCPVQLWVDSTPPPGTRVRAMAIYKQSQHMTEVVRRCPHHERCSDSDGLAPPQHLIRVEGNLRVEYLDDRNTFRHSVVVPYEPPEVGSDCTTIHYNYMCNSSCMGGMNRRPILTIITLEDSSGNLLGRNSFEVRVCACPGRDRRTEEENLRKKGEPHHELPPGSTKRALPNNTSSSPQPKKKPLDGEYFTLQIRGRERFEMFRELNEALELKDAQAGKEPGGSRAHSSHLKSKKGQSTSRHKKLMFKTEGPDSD

With `O=c1[nH]c(=O)[nH]c(=O)[nH]1`, the outcome in [1] is “inactive”; in assay [2] it was “inactive”; in [3], “inactive”; with TIMP1, TIMP1 (gene 7076), “inactive”; in assay [4], “inactive”; in assay [5] it was “inactive”. Moreover, the molecule was called inactive in assay [6], in assay [7], in assay [8], in assay [9], in assay [10] and in assay [11]. The result in assay [12], in assay [13], in assay [14], in assay [15], in [16] and in [17] was inactive.
Take `CC(C)(C)CC(C)(C)c1ccc(O)cc1`: the outcome in assay [1] is “inactive”; in assay [2], “inactive”; in [3], “inactive”; in the assay with TIMP1, TIMP1 (gene 7076), “inactive”; in assay [4], “inactive”; in [5] it was “inactive”. In addition, the result in [6], in assay [7], in assay [8], in assay [10], in assay [13] and in [16] was inactive. The outcome in [17] was inactive. The AC50 was 77 µM (active) in [9]; 26.7 µM (active) and 58.4 µM (active) and 53.9 µM (active) in assay [10]; 64.5 µM (active) and 42.4 µM (active) in [18]; 74.7 µM (active) and 35.4 µM (active) in [11]; 41.9 µM (active) in [13]; 69 µM (active) and 22.2 µM (active) in assay [14]. The AC50 in [15] was 61.9 µM (active) and 38.6 µM (active); in [19], 65.3 µM (active) and 39.6 µM (active); in assay [16] it was 79.4 µM (active).
With `CC(C)c1cccc(C(C)C)c1O`, the call in [10], in assay [18], in assay [11], in [12], in assay [13] and in assay [14] was inactive. Further, in assay [15], the result was inactive.
Regarding `O=Cc1cccc(Oc2ccccc2)c1`, in assay [10], the call was inactive.
Same read-out and setting: as for `C[C@@H](Oc1ccc(Cl)cc1Cl)C(=O)O`, the entry is “inactive”; as for `C=CC(=O)N(C)C`, “inactive”; as for `COS(=O)(=O)c1ccc(C)cc1`, “inactive”.
Turning to `COc1ccc(OC)c(C=O)c1`, the call in [10] was inactive.
In the case of `C[C@H]1CCCC(=O)CCC/C=C/c2cc(O)cc(O)c2C(=O)O1`, the result in [10], in assay [18], in [11], in assay [14], in assay [15] and in [19] was inactive. Further, the AC50 in [11] was 11.7 µM (active); in [13] it was 12.3 µM (active) and 15.8 µM (active); in assay [15], 11.7 µM (active); in assay [16], 8.07 µM (active) and 12.3 µM (active).
As to `CCOP(=S)(OCC)SCCS(=O)(=O)CC`, in assay [10], the molecule was called inactive.
The same measure, in the same setting: as for `C=CCc1ccc(OC)cc1`, the entry is “inactive”.
Same read-out and setting: as for `C[C@]12CC[C@H](O)CC1=CC[C@@H]1[C@@H]2CC[C@]2(C)C(=O)CC[C@@H]12`, the entry is “inactive”; as for `O=C1CCCN1`, “inactive”.
Take `O=C1C(Cl)=C(Cl)C(=O)c2ccccc21`: the molecule was classed as inactive in assay [10], in assay [18], in assay [11] and in [16]. In addition, the AC50 in assay [18] is 15 µM (active); in [12], 30.9 µM (active) and 46.2 µM (active); in assay [13], 54.1 µM (active) and 67.3 µM (active); in assay [14], 14.5 µM (active) and 14.4 µM (active); in [15] it was 63.4 µM (active) and 19.6 µM (active); in assay [16], 17.1 µM (active).
With `ClC1=C(Cl)[C@]2(Cl)[C@@H]3[C@@H](Cl)[C@@H](Cl)C[C@@H]3[C@@]1(Cl)C2(Cl)Cl`, the result in assay [10] was inactive.
Take `C=CC#N`: the outcome in assay [10], in assay [18], in assay [11], in assay [12], in assay [13] and in [14] was inactive. Besides, the outcome in [15] and in [16] was inactive.
In the case of `COP(=O)(OC)OC`, the result in assay [10], in assay [18], in [11], in assay [12], in assay [13] and in [14] was inactive. Moreover, the result in assay [15] and in [16] was inactive.

Source of the values: PubChem BioAssay (EPA / NIEHS).
